USP17 inh: blocks human USP17 ubiquitin-rhodamine cleavage | actives 6.5% (n = 47,000) | A8MUK1 | purified USP17, Ub-rhodamine cleavage fluorescence, 3 h | AID 1645855 | inhibition, % at 50 µM
USP30 block: inhibitors of human USP30 deubiquitinase; AID 1645860; actives 5.3% (n = 47,000); Q70CQ3; inhibition, % at 25 µM; purified USP30, Ub-rhodamine cleavage fluorescence
Target sequence (Q70CQ3 whole entry, looked up): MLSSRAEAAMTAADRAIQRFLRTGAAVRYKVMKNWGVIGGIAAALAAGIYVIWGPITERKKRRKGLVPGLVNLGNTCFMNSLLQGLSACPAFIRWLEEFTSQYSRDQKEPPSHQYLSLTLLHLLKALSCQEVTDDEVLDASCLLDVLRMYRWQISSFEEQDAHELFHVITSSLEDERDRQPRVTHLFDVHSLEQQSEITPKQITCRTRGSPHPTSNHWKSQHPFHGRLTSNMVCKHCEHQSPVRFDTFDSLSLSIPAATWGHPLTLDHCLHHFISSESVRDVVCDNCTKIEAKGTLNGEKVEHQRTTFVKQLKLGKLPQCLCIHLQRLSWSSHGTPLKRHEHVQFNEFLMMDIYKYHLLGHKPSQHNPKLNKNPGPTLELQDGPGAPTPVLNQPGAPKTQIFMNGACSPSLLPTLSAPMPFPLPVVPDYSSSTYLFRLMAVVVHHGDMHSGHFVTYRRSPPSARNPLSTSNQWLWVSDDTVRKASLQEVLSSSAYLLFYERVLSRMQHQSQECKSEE
Hits are given with their value; i = inactive; nt = no result shown. An excerpt weighted towards active compounds, which were near 9.6% of everything screened. Rule as the data show it: active = inhibition above about 30%; inactive = the rest.

SMILES | USP17 inh | USP30 block
Cc1nc(SCc2ccccc2C)c2oc3ccccc3c2n1 | 60.2 | nt
CC(OC(=O)c1c2c(nc3ccccc13)CCCC2)C(=O)Nc1ccc(Cl)cc1Cl (stereo not drawn) | 30 | i
CC1CC(=O)Nc2cc(S(=O)(=O)Nc3ccc(F)cc3Cl)ccc2S1 (stereo not drawn) | i | i
O=S(=O)(c1ccc(Cl)cc1)N(Cc1ccccc1)Cc1nnnn1-c1ccccc1 | i | 30
Cn1nc(C(=O)N2CCN(c3ccccn3)CC2)c2c1-c1ccsc1CC2 | i | i
COc1ccccc1OCC(=O)Nc1ccc(S(=O)(=O)Nc2cc(C)cc(C)c2)cc1 | i | i
CC(C)Cn1c(=O)c2sccc2n2c(CCC(=O)NC3CC3)nnc12 | i | i
O=C(O)C1CCN(c2ccc([N+](=O)[O-])cc2)CC1 | i | i
CCOC(=O)c1cc(C#N)c(N2CCCNCC2)nc1C(F)(F)F | i | i
Cc1ccc(NC(=O)CC2C(=O)N(C3CCCC3)c3nc4ccccc4n32)cc1 (stereo not drawn) | i | i
CCCn1nnc2cc(-c3noc(CNC(=O)c4cccs4)n3)ccc21 | 33 | i
Cn1c(=O)c(C(=O)NCc2ccc(F)cc2)nc2ccccc21 | i | nt
NCc1ccc(C(=O)N2CCC3(CC2)C(=O)Nc2ccccc23)cc1 | i | i
CCCC(=O)Nc1ccc2c(c1)nc(CCN1CCOCC1)n2C | i | i
Cc1ccc(Cn2nnc3c(=O)[nH]c(C4CCN(C(=O)C5CCC5)CC4)nc32)cc1 | i | i
COc1cc(NC(=O)CSc2cc(=O)n(C)c3cc(Cl)ccc23)cc(OC)c1OC | i | i
CCOC(=O)c1cn(C2CC2)c2cc(N3CCNCC3)c([N+](=O)[O-])cc2c1=O | i | 58
O=C(NC1CC1)C1CCCN(c2ccc3cc(S(=O)(=O)N4CCCC4)ccc3n2)C1 (stereo not drawn) | i | i
COc1ccc(OC)c(C2C=C(C(=O)O)NC(=O)N2)c1 (stereo not drawn) | i | i
CCOc1cccc(-c2noc(CSc3ccc(-c4ccccc4F)nn3)n2)c1 | i | i
O=c1[nH]c(C2CCN(S(=O)(=O)c3ccc(S(=O)(=O)N4CCOCC4)cc3)CC2)nc2c1nnn2Cc1cccc(F)c1 | i | i
Cc1nnc(-c2c(C)[nH]c(C)c2S(=O)(=O)NCc2ccccc2F)o1 | i | i
CCOc1ccc(N2CC(CNS(=O)(=O)c3cccc(F)c3)CC2=O)cc1 (stereo not drawn) | i | i
CC(=O)Nc1cccc(Nc2c(C(=O)N3CCOCC3)cnc3nc(C)ccc23)c1 | i | i
Fc1ccc(-c2nsc3c(N4CCCC4)ncnc23)cc1 | 32 | i
SMILES | USP17 inh | USP30 block
CC(NC(=O)c1ccccc1)c1nc2ccccc2n1CC(=O)Nc1ccc2c(c1)OCO2 (stereo not drawn) | 53.8 | 49.0
Cc1ccc(NC(=O)CC2C(=O)N(Cc3cccnc3)c3nc4ccccc4n32)c(C)c1 (stereo not drawn) | 39 | i
Cc1cccc(C(=O)NCc2csc(C)n2)c1 | i | i
Cc1cc(N2CCC(C)CC2)nc2ccc(NC(=O)C3CC3)cc12 | i | i
CC(C(=O)NCc1ccc2c(c1)OCO2)n1nc(-c2ccccc2)c2cc(Cl)ccc21 (stereo not drawn) | 35 | i
CC(=O)NC(Cc1ccccc1)c1nc2ccccc2n1Cc1ccccc1C (stereo not drawn) | i | i
O=C(C1CCCc2c1[nH]c1ccccc21)N1CCCC1 (stereo not drawn) | i | i
CCCc1ccc(C(C)NC(=O)c2cnn3c(C(F)F)cc(-c4ccc(OC)cc4)nc23)cc1 (stereo not drawn) | 34 | i
O=C(CC1C(=O)N(C2CCCC2)c2nc3ccccc3n21)Nc1ccccc1C(F)(F)F (stereo not drawn) | 34 | i
O=C(CCc1nnc2n(Cc3ccccc3)c(=O)c3ccccc3n12)NCCN1CCCC1 | i | i
Cc1ccc(-n2c(=O)[nH]c3c(c2=O)C(C)(C)Cc2ccccc2-3)cc1 | i | i
Cc1nc(SCC(=O)Nc2cccc3ccccc23)c2oc3ccccc3c2n1 | 30.6 | 41.9
O=C(NCCCN1CCCC1)c1cccc(Cl)c1 | i | i
COc1ccc(NC(=O)CSc2nccn2C2CCCCC2)cc1 | i | i
Cc1nn(-c2ccccc2)cc1-c1noc(C(=O)NCCCc2ccccc2)n1 | i | 32.3
CC(OC(=O)c1c2c(nc3ccccc13)CCC(C(C)(C)C)C2)C(=O)Nc1cccc([N+](=O)[O-])c1 (stereo not drawn) | i | i
Cc1cc(C(=O)N2C[C@@H]3CC[C@H](Oc4ccccc4)[C@@H]3C2)c2c(C)noc2n1 | i | i
Cc1ccc(CNC(=O)c2nn(C)c3c2CCc2sccc2-3)cc1 | nt | 33
Cc1cc(N2CCCC(O)C2)n2nc(-c3nccn3C)cc2n1 (stereo not drawn) | i | i
CC(=O)c1ccc(N2C(=O)[C@H]3Cc4c([nH]c5ccccc45)CN3C2=O)cc1 | 44 | i
CCN1CCN(C(=O)Cn2c(=O)[nH]c3c(-c4ccccc4)c[nH]c3c2=O)CC1 | i | i
COc1ccc(CNC(=O)Cn2c(=O)[nH]c3c(-c4ccccc4F)c[nH]c3c2=O)cc1 | i | i
